# Molecular target: VGLL2
# Assay: pooled miR-30 sensor sort-seq; sequence = guide strand
# Conditions: shRNA
# Further: reference of the scale not given here.
row,Sequence,sensor-assay potency score (higher = more potent)
1,TAACAAAATAATTCACATCAGC,-0.803
2,TTACTTCTCTACCACAGTCTTA,-0.551
3,TTCTCTACCACAGTCTTAGATG,-1.22
4,TAATGTTCGTCTCTTCTTCCTC,-0.332
5,TATAATCACACTACCTAACAAA,-1.39
6,TAAAATCTGACAGTAGTAGTGC,0.941
7,TAAGTGAAGAGGACGCAGCGGG,-0.197
8,TTGTCTAACAACAGCTGCATTT,-1.41
9,TTAAACATAACTCAGTCTTTGG,-0.689

# Molecular target: VIPR2
# Assay: as above
# Conditions: shRNA
row,Sequence,sensor-assay potency score (higher = more potent)
1,TTTGCTGTAAAAATTGCTGAAG,-0.647
2,TCTGGGAACGTCTCTGACCATC,-1.08
3,TCTTGTACTGAGACTGGTCGTT,-0.0864
4,TAAAACGTGATCTTGCTCTCAT,1.2
5,TTGACCAGCACTGAGATGGCTC,-0.324
6,TTCAGGTGGATGTAATTCCTGG,-0.512
7,TTTCGCTTCAGCTCGCACTGCA,0.156
8,TTTGAGACCTCAGAAGCTCTGC,0.397
9,TTTTGCTTATGTTTCCTGCTTT,0.362
10,TTGCTGAAGACTTTTGGGCAGG,-1.06
11,TAGTGGACGCCGAACAGCGGGA,-0.939
12,TTCACCAGAATATAAAACGTGA,-0.447

# Molecular target: VKORC1
# Assay: as above
# Conditions: shRNA
row,Sequence,sensor-assay potency score (higher = more potent)
1,AACAATGCAGAAATCATAGAGC,-0.667
2,ATAGCATAGGTGGTGATACAAA,-1.7
3,TTGGACCTTCCGGAAACTGAGC,-1.21
4,TAGAGCACGAAGAACAGGATCC,-0.705
5,ATAGGTGGTGATACAAACAATG,-1.33
6,TAGGTGGTGATACAAACAATGC,-1.84
7,AGCACGAAGAACAGGATCCAGG,-2.45
8,TCACGTTGATAGCATAGGTGGT,-0.749
9,TTGATAGCATAGGTGGTGATAC,-0.976
10,TCATAGAGCACGAAGAACAGGA,0.298
11,TAGAGCGAGAGCACTAAGCCCG,-0.598
12,TTGATTGAGGATGCTGTCCTGT,0.167

# Molecular target: VN1R2
# Assay: as above
# Conditions: shRNA
row,Sequence,sensor-assay potency score (higher = more potent)
1,TTTACTTTCATCTCTGCCCACC,-1.01
2,TTGGGGTAGAGATTGTTCCTAC,-0.232
3,TTATTGGATACAAAGCAGGAGA,-0.969
4,TTAGATAGGATAACCAAGGAGT,-0.311
5,TTCTTTGTGATGTTGTTGTTGC,-0.241
6,TACAAGACCAAAACGATGGAGC,-0.2
7,TTTTACTTTCATCTCTGCCCAC,-0.563
